PubChem BioAssay (EPA / NIEHS)
Records with an inconclusive call do not appear. Activity calls are given as the source filed them. How the source made its calls, unless noted: active means hit-call score of the fitted dose curve at least 0.9, where 1 is the maximum; inconclusive means response in the unintended direction; inactive means score below 0.9.

What was measured:
[1] = ATG_TAL_CIS: Attagene CIS-FACTORIAL HepG2 Assay for human TAL Basal Promoter (AID 2282966; active means hit-call score of the fitted dose curve at least 0.9, where 1 is the maximum; inactive means score below 0.9;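 further: background control endpoint measuring basal TAL promoter reporter mRNA not a specific factor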); conditions: HepG2 Attagene cis-factorial TAL promoter reporter; actives raise or lower the signal
Method in brief: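 Background-control endpoint: basal TAL promoter reporter transcripts in transiently transfected HepG2, measured 24 h after dosing. Read-out by RT-PCR with fluorescent primer extension and capillary electrophoresis; gain or loss of signal fitted relative to DMSO.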

[2] = ATG_TGFb_CIS: Attagene CIS-FACTORIAL HepG2 Assay for human Transforming Growth Factor (TGF) (AID 2282967; active means hit-call score of the fitted dose curve at least 0.9, where 1 is the maximum; inactive means score below 0.9); conditions: HepG2 Attagene CIS TGFb reporter, mRNA transcription; actives raise or lower the signal
Method in brief: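 Bidirectional fitting relative to DMSO gave the endpoint. Underlying data: reporter mRNA from HepG2 cells carrying transiently transfected cis-regulated reporter constructs, harvested 24 h after dosing and analyzed by RT-PCR and capillary electrophoresis.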

[3] = ATG_VDRE_CIS: Attagene CIS-FACTORIAL HepG2 Assay for human Vitamin D Receptor Element (VDRE) (AID 2282968; active means hit-call score of the fitted dose curve at least 0.9, where 1 is the maximum; inactive means score below 0.9); conditions: HepG2 VDRE cis-reporter transcription, actives raise or lower the signal
Method in brief: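 Measures endogenous factor activity through cis-element-driven reporter transcripts in transiently transfected HepG2. Cells are treated 24 h; reporter mRNA is quantified by RT-PCR and capillary electrophoresis; fitting is bidirectional.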

[4] = target: Nuclear receptor subfamily 1 group I member 3 (Homo sapiens) (UniProt Q14994); assay: ATG_CAR_TRANS: Attagene TRANS-FACTORIAL HepG2 Assay for human Constitutive Androstane Receptor (CAR) (AID 2282969); conditions: HepG2 Attagene TRANS-FACTORIAL CAR reporter;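 further: activators raise reporter mRNA above DMSO so AC50 marks induction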
Method in brief: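 Signal is reporter mRNA induction relative to DMSO, measured 24 h after dosing by RT-PCR with fluorescent primer extension and capillary electrophoresis. Human HepG2 liver cells carried transiently transfected chimeric NR-Gal4/GAL4-UAS reporter constructs.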

[5] = target: X-box-binding protein 1 (Homo sapiens) (UniProt P17861); assay: ATG_Xbp1_CIS: Attagene CIS-FACTORIAL HepG2 Assay for human X-box Binding Protein 1 (XBP1) (AID 2282972; active means hit-call score of the fitted dose curve at least 0.9, where 1 is the maximum; inactive means score below 0.9); conditions: HepG2 XBP1 cis-element reporter, Attagene multiplex; actives raise or lower the signal
Method in brief: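 Reporter transcripts were quantified by RT-PCR with fluorescent primer extension and capillary electrophoresis after 24 h chemical exposure. Cells: transiently transfected HepG2 carrying cis-regulated reporter constructs; data fitted bidirectionally relative to DMSO.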

[6] = ATG_M_19_TRANS: Attagene TRANS-FACTORIAL HepG2 Assay for M19 Transcription Factor (Internal Marker) (AID 2282974); conditions: HepG2 Attagene TRANS-FACTORIAL M19 internal marker reporter
Method in brief: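 Reporter mRNA induction was measured in transfected HepG2 cells 24 h after dosing. Endpoint fitted upward relative to DMSO and serves as a background control within the multiplexed TRANS panel.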

[7] = ATG_GAL4_TRANS: Attagene TRANS-FACTORIAL HepG2 Assay for GAL4 (Internal Marker) (AID 2282976); conditions: HepG2 Attagene TRANS GAL4 internal marker reporter
Method in brief: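 In transfected human HepG2 liver cells dosed 24 h, GAL4 reporter mRNA serves as a baseline marker. Detection by RT-PCR with fluorescent capillary electrophoresis, activity fitted upward relative to DMSO.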

[8] = target: Glucocorticoid receptor (Homo sapiens) (UniProt P04150); assay: ATG_GR_TRANS: Attagene TRANS-FACTORIAL HepG2 Assay for human Glucocorticoid Receptor (GR) (AID 2282978); conditions: HepG2 Attagene TRANS GR reporter, mRNA transcription;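 further: activators score as hits since higher reporter transcript over DMSO is fitted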
Method in brief: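 Reporter transcript levels, detected by fluorescence after RT-PCR and capillary electrophoresis, served as the endpoint. HepG2 cells bearing transfected GAL4-UAS reporters responsive to NR-GAL4 chimeras were incubated with compound 24 h; DMSO defined baseline.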

[9] = target: Bile acid receptor (Homo sapiens) (UniProt Q96RI1); assay: ATG_FXR_TRANS: Attagene TRANS-FACTORIAL HepG2 Assay for Farnesoid X Receptor (FXR) (AID 2282979); conditions: HepG2 Attagene TRANS FXR-GAL4 reporter transcription;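 further: hits raise reporter mRNA above DMSO so AC50 marks FXR activation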
Method in brief: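 Reporter transcripts from transfected HepG2 cells were measured 24 h after dosing, using RT-PCR with capillary electrophoresis of 6-FAM-labelled fragments. The read-out reflects activity of exogenous FXR-Gal4 chimera on GAL4-UAS units, with induction relative to DMSO.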

[10] = target: Oxysterols receptor LXR-alpha (Homo sapiens) (UniProt Q13133); assay: ATG_LXRa_TRANS: Attagene TRANS-FACTORIAL HepG2 Assay for human Liver X Receptor alpha (LXRa) (AID 2282980); conditions: HepG2 Attagene TRANS reporter, LXRa transactivation
Method in brief: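 Chemical-induced reporter mRNA measured by RT-PCR with fluorescent labelling and capillary electrophoresis after 24 h dosing of transiently transfected HepG2 cells expressing exogenous NR-Gal4 chimeras; increases scored against DMSO baseline.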

[11] = target: Oxysterols receptor LXR-beta (Homo sapiens) (UniProt P55055); assay: ATG_LXRb_TRANS: Attagene TRANS-FACTORIAL HepG2 Assay for human Liver X Receptor beta (LXRb) (AID 2282981); conditions: HepG2 Attagene TRANS GAL4-LXRb reporter, mRNA
Method in brief: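 After 24 h of chemical treatment, transfected HepG2 cells yield total RNA; reporter cDNA is PCR-amplified, FAM-labelled, HpaI-cut and run on capillary electrophoresis. Signal reflects chimeric LXRb-Gal4 activity on GAL4-UAS reporters.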

[12] = target: Hepatocyte nuclear factor 4-alpha (Homo sapiens) (UniProt P41235); assay: ATG_HNF4a_TRANS: Attagene TRANS-FACTORIAL HepG2 Assay for human Hepatocyte Nuclear Factor 4 alpha (HNF4a) (AID 2282982); conditions: HepG2 HNF4a transactivation reporter, mRNA readout
Method in brief: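 Multiplexed reporter assay: transfected HepG2, 24 h exposure, total RNA → oligo(dT) RT → PCR → 6-FAM extension → HpaI digest → CE fluorescence. DMSO = negative control.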

[13] = ATG_M_32_TRANS: Attagene TRANS-FACTORIAL HepG2 Assay for M32 Transcription Factor (Internal Marker) (AID 2282984); conditions: HepG2 Attagene TRANS M32 internal marker reporter
Method in brief: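 Cell-based TRANS-format assay in HepG2: exogenous chimeric GAL4 reporter units transiently expressed, compounds applied 24 h. Reporter mRNA detected by RT-PCR plus capillary electrophoresis; this readout is an internal background marker.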

[14] = target: Nuclear receptor subfamily 4 group A member 2 (Homo sapiens) (UniProt P43354); assay: ATG_NURR1_TRANS: Attagene TRANS-FACTORIAL HepG2 Assay for human Nuclear Receptor Related Protein 1 (NURR1) (AID 2282985); conditions: HepG2 Attagene TRANS reporter, mRNA readout
Method in brief: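 Measures transcriptional activation by an exogenous NR-Gal4 chimera in transfected HepG2 liver cells. After 24 h, reporter RNA is reverse-transcribed, amplified and resolved by capillary electrophoresis; DMSO defines baseline.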

[15] = target: Transcriptional activator Myb (Homo sapiens) (UniProt P10242); assay: ATG_Myb_CIS: Attagene CIS-FACTORIAL HepG2 Assay for human Myeloblastosis (Myb) Proto-Oncogene Transcription Factor (AID 2282986; active means hit-call score of the fitted dose curve at least 0.9, where 1 is the maximum; inactive means score below 0.9); conditions: HepG2 Attagene CIS-FACTORIAL Myb reporter transcription; actives raise or lower the signal
Method in brief: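 Transiently transfected HepG2 cells, treated 24 h. Reporter mRNA quantified by RT-PCR/capillary electrophoresis; bidirectional fit relative to DMSO.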

[16] = target: Steroid hormone receptor ERR1 (Homo sapiens) (UniProt P11474); assay: ATG_ERRa_TRANS: Attagene TRANS-FACTORIAL HepG2 Assay for human Estrogen-Related Receptor alpha (ERRa) (AID 2282971); conditions: HepG2 Attagene TRANS reporter, ERRa transactivation
Method in brief: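 Reporter transcripts from ERRa-Gal4 chimera activity measured in transiently transfected human HepG2 cells 24 hours after dosing, using RT-PCR with 6-FAM primer extension, HpaI digestion and capillary electrophoresis; DMSO is baseline.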

[17] = ATG_M_06_TRANS: Attagene TRANS-FACTORIAL HepG2 Assay for M06 Transcription Factor (Internal Marker) (AID 2282983); conditions: HepG2 Attagene TRANS M06 internal marker reporter
Method in brief: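 Background-control reporter readout: after 24 h chemical exposure of transiently transfected HepG2 (GAL4-UAS reporter units), mRNA quantified by RT-PCR with fluorescent labeling and capillary electrophoresis. Gain-of-signal fitting against DMSO baseline.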

[18] = target: Nuclear respiratory factor 1 (Homo sapiens) (UniProt Q16656); assay: ATG_NRF1_CIS: Attagene CIS-FACTORIAL HepG2 Assay for human Nuclear Respiratory Factor 1 (NRF1) Orphan Gene (AID 2282987; active means hit-call score of the fitted dose curve at least 0.9, where 1 is the maximum; inactive means score below 0.9); conditions: HepG2 NRF1 cis-element reporter, Attagene multiplex; actives raise or lower the signal
Method in brief: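 Cells (HepG2, transient MRTU transfection) are exposed to compound for 24 h, then RNA isolated and reporter mRNA amplified and fluorescently labelled. Fragments are separated by capillary electrophoresis; signal change is fitted bidirectionally relative to DMSO.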

[19] = target: Estrogen-related receptor gamma (Homo sapiens) (UniProt P62508); assay: ATG_ERRg_TRANS: Attagene TRANS-FACTORIAL HepG2 Assay for human Estrogen-Related Receptor gamma (ERRg) (AID 2282977); conditions: HepG2 Attagene TRANS reporter, ERRg transactivation;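 further: hits increase reporter signal over DMSO so potencies reflect activators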
Method in brief: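 Readout: fluorescent reporter-mRNA fragments resolved by capillary electrophoresis after RT-PCR and HpaI cut. Cells: transiently transfected HepG2 carrying GAL4-UAS reporters driven by exogenous NR-Gal4 chimeras, dosed 24 h. Activity fitted upward relative to DMSO baseline.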

Measured: AC50

Sequence of Nuclear respiratory factor 1 (Homo sapiens) (Q16656 whole entry, looked up, the tested form may be a part): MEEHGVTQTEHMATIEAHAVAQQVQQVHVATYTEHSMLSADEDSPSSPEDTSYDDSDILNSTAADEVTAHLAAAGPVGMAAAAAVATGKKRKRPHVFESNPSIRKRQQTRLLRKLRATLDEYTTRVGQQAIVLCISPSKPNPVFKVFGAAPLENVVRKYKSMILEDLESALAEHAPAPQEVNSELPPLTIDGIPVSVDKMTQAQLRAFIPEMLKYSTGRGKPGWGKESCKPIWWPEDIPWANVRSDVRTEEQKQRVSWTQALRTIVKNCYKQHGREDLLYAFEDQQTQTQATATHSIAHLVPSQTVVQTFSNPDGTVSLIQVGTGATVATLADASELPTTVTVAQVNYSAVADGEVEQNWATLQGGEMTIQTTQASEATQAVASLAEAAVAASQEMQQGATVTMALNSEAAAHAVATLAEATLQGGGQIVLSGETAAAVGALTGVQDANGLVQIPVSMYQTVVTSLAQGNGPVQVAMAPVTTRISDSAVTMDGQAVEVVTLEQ
Sequence of Hepatocyte nuclear factor 4-alpha (Homo sapiens) (P41235 whole entry, looked up): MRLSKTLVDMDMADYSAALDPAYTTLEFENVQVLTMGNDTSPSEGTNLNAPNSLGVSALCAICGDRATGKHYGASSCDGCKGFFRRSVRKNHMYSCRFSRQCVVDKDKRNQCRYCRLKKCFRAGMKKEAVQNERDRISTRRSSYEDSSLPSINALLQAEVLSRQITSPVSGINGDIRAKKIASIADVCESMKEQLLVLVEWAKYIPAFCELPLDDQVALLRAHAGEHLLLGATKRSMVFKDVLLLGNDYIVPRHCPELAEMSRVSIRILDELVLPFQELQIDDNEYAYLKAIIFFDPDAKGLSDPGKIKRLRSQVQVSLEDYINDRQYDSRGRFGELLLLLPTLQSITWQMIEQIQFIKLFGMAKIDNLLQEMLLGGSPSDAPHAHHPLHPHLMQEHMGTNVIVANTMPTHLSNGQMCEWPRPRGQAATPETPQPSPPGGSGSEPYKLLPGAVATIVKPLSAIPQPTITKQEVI
Sequence of Nuclear receptor subfamily 4 group A member 2 (Homo sapiens) (P43354 whole entry, looked up, the tested form may be a part): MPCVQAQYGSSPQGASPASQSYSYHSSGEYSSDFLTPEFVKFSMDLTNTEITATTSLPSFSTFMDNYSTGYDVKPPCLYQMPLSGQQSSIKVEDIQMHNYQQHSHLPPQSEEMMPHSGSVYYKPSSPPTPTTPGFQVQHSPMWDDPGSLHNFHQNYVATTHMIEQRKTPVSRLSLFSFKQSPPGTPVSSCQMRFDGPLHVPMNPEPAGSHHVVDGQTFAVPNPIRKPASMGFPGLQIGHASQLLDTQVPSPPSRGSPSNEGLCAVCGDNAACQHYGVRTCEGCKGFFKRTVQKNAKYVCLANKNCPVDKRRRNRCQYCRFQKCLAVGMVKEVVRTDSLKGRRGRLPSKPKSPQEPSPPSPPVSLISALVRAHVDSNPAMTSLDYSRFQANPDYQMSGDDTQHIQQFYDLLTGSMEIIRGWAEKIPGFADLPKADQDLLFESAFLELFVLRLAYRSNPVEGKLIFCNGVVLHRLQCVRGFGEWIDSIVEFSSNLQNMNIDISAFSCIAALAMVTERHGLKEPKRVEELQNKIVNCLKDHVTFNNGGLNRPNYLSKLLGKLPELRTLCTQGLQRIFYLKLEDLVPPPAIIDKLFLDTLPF
Sequence of X-box-binding protein 1 (Homo sapiens) (P17861 whole entry, looked up): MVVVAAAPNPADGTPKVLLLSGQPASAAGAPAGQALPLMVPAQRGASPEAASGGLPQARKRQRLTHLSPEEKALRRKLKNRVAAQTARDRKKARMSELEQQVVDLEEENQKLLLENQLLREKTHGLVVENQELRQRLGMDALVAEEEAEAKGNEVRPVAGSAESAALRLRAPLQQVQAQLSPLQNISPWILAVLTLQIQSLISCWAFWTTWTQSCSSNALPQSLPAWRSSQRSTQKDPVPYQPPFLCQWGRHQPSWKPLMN
Sequence of Oxysterols receptor LXR-alpha (Homo sapiens) (Q13133 whole entry, looked up, the tested form may be a part): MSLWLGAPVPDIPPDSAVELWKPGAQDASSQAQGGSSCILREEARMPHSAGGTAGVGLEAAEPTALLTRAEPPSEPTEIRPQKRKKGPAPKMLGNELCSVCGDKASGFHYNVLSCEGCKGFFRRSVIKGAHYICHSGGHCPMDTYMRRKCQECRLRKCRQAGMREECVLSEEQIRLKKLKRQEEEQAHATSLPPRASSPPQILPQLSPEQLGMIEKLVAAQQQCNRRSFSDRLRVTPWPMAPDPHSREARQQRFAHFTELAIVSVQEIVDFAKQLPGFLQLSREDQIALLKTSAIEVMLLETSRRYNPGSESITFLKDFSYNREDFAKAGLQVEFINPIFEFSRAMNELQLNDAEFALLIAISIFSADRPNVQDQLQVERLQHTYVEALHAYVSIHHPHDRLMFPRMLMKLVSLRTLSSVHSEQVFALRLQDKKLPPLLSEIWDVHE
Sequence of Steroid hormone receptor ERR1 (Homo sapiens) (P11474 whole entry, looked up, the tested form may be a part): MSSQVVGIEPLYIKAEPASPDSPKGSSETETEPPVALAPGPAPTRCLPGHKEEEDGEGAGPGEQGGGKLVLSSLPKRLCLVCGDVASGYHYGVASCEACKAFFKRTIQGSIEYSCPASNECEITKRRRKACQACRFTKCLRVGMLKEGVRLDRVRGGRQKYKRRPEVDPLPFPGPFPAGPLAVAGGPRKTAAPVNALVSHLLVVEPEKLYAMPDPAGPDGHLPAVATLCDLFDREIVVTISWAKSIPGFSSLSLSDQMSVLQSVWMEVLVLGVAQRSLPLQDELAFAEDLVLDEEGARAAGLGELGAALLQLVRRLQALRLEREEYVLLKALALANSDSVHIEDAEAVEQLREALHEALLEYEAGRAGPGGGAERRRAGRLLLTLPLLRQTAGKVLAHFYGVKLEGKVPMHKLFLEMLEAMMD
Sequence of Nuclear receptor subfamily 1 group I member 3 (Homo sapiens) (Q14994 whole entry, looked up, the tested form may be a part): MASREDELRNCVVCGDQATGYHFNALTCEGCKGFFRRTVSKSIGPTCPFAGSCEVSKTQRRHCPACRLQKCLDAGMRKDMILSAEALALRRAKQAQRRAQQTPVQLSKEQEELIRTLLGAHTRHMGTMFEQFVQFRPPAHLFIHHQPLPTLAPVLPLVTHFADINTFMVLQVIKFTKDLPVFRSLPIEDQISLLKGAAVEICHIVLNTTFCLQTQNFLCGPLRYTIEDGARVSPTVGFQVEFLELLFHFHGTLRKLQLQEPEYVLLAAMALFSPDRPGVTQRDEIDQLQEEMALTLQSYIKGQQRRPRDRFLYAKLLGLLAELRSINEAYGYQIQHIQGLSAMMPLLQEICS
Sequence of Bile acid receptor (Homo sapiens) (Q96RI1 whole entry, looked up, the tested form may be a part): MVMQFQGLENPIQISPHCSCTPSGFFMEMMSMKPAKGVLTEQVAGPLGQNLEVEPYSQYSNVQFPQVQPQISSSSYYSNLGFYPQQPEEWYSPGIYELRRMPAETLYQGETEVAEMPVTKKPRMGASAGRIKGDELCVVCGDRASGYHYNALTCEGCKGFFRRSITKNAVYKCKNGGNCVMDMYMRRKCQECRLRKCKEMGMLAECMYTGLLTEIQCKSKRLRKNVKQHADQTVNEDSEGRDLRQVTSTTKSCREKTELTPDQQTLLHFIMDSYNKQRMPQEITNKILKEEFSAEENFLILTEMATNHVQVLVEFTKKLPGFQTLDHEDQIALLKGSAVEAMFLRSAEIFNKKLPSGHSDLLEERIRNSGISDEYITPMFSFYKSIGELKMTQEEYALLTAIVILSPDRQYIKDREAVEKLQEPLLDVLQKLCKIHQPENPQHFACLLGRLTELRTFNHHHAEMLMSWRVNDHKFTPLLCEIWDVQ
Sequence of Oxysterols receptor LXR-beta (Homo sapiens) (P55055 whole entry, looked up, the tested form may be a part): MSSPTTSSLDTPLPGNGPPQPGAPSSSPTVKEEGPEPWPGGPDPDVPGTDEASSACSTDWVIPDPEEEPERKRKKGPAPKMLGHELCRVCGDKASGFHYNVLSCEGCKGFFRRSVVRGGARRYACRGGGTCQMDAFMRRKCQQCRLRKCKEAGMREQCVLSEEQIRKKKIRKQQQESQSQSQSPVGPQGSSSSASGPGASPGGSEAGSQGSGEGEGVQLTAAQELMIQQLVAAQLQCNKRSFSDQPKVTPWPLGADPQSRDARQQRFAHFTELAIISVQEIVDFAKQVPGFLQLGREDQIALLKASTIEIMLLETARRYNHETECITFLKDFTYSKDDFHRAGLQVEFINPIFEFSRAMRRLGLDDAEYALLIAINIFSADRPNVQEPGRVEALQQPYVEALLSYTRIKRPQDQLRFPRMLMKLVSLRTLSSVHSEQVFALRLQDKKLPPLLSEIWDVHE
Sequence of Glucocorticoid receptor (Homo sapiens) (P04150 whole entry, looked up, the tested form may be a part): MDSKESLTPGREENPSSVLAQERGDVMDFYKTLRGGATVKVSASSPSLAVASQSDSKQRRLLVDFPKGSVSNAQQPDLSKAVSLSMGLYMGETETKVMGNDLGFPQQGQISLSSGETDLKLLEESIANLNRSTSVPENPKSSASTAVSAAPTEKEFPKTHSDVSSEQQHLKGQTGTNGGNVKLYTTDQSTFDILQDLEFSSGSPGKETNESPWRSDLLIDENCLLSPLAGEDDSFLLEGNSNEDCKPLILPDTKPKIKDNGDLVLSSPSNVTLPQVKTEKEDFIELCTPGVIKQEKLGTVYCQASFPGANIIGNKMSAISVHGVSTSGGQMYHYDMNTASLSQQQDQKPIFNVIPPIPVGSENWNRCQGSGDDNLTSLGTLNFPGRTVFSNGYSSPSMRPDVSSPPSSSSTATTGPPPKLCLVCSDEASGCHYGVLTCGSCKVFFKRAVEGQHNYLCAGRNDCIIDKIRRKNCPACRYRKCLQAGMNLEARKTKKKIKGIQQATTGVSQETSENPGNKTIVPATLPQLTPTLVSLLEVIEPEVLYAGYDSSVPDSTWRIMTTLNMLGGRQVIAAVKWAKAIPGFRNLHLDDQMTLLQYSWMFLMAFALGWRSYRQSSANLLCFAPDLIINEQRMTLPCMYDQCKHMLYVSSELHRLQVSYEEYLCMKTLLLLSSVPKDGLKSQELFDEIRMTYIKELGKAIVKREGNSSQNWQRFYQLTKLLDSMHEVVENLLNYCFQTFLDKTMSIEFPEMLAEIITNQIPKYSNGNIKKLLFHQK

C[C@H]1C[C@@H](O)CC(C)(C)C1
not listed: [16] | [17] | [18] | [19]
inactive: all other assays above

C=Cc1ccncc1
active: [3] 20.2 µM | [5] 26.1 µM | [12] 84.1 µM | [14] 100 µM | [15] 30.8 µM
not listed: [7] | [13] | [18] | [19]
inactive: all other assays above

COc1ccc(OC)c(N=Nc2c(O)ccc3ccccc23)c1
not listed: [6] | [7] | [8] | [10] | [13] | [19]
inactive: all other assays above

C1=CC2C3C=CC(C3)C2C1 (configuration not stated)
not listed: [10] | [12] | [13] | [19]
inactive: all other assays above

COc1ccccc1[N+](=O)[O-]
inactive: [1] | [2] | [3] | [4] | [16] | [5] | [9] | [11] | [17] | [15]

C[Si]1(C)O[Si](C)(C)O[Si](C)(C)O1
not listed: [8] | [10] | [11] | [12] | [13] | [17] | [18] | [19]
inactive: all other assays above

C=CC(=O)OCCC#N
active: [3] 48.8 µM | [5] 36.4 µM
not listed: [6] | [7] | [8] | [9] | [10] | [13] | [19]
inactive: all other assays above

CCOCCOCCOCC
not listed: [9] | [11] | [16] | [17] | [18] | [19]
inactive: all other assays above

CC(=O)NCCO
not listed: [9] | [11] | [14] | [16] | [17] | [19]
inactive: all other assays above

CCCCOCC
inactive: [1] | [2] | [3] | [4] | [5] | [6] | [7] | [19] | [14] | [15]
